# Assay results reported in PubChem BioAssay AID1159580 (chemical genetic matrix, 2015).
# The campaign covered roughly 5,500 compounds. About 2,000 (36%) were called active. Another 18% or so got no clear call; they are omitted. The list shows a part of the results. A number with no mark means an inactive call. Rule as the data show it: active = normalized growth mostly below about 0.91 (no sharp cut-off); inconclusive = no clear call, values can overlap the other calls; inactive = mostly above about 0.92.
# Experiment: chemical genetic growth profiling, strain panel (AID 1159580);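 also: tested at 20 µM; growth read once vehicle control cultures reached saturation at 30 °C; 1 = growth at the plate median or of vehicle wells; lower values mean less growth of the strain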
# Conditions: S. cerevisiae deletion strains, growth OD
smiles,measurement,setting,value
CS(=O)(=O)CCCCN=C=S,normalized growth,"locus YJL187C, strain SWE1 (second series), active compounds read low",0.798 (active)
same,normalized growth,"locus YJR043C, strain POL32, active compounds read low",0.567 (active)
same,normalized growth,"locus YJR066W, strain TOR1, active compounds read low",0.716 (active)
same,normalized growth,"locus YKL009W, strain mrt4, active compounds read low",0.82 (active)
same,normalized growth,"locus YKL068W, active compounds read low",1.01
same,normalized growth,"locus YKL085W, strain MDH1 (second series), active compounds read low",1
same,normalized growth,"locus YKL085W, strain MDH1, active compounds read low",1
same,normalized growth,"locus YKL160W, strain elf1, active compounds read low",0.7 (active)
same,normalized growth,"locus YKR001C, strain vps1, active compounds read low",0.582 (active)
same,normalized growth,"locus YKR026C, strain gcn3, active compounds read low",0.866 (active)
same,normalized growth,"locus YKR091W, strain srl3, active compounds read low",0.877 (active)
same,normalized growth,"locus YLL001W, strain dnm1, active compounds read low",0.596 (active)
same,normalized growth,"locus YLL026W, active compounds read low",0.65 (active)
same,normalized growth,"locus YLL041C, strain sdh2, active compounds read low",0.801 (active)
same,normalized growth,"locus YLR027C, strain aat2, active compounds read low",0.569 (active)
same,normalized growth,"locus YLR039C, strain RIC1, active compounds read low",0.758
same,normalized growth,"locus YLR058C, strain SHM2, active compounds read low",0.801 (active)
same,normalized growth,"locus YLR102C, strain apc9, active compounds read low",0.983
same,normalized growth,"locus YLR113W, strain HOG1, active compounds read low",0.819 (active)
same,normalized growth,"locus YLR221C, strain rsa3, active compounds read low",0.483 (active)
same,normalized growth,"locus YLR258W, strain gsy2, active compounds read low",0.735 (active)
same,normalized growth,"locus YLR262C, strain YPT6 (second series), active compounds read low",0.826 (active)
same,normalized growth,"locus YLR262C, strain YPT6, active compounds read low",0.797
same,normalized growth,"locus YLR268W, strain sec22, active compounds read low",0.669 (active)
same,normalized growth,"locus YLR320W, strain mms22, active compounds read low",0.502 (active)
same,normalized growth,"locus YLR330W, strain CHS5, active compounds read low",0.822 (active)
same,normalized growth,"locus YLR342W, strain FKS1 (second series), active compounds read low",0.813
same,normalized growth,"locus YLR342W, strain FKS1, active compounds read low",0.889 (active)
same,normalized growth,"locus YLR357W, strain rsc2, active compounds read low",0.98
same,normalized growth,"locus YLR370C, strain arc18, active compounds read low",0.766 (active)
same,normalized growth,"locus YLR371W, strain rom2, active compounds read low",0.595 (active)
same,normalized growth,"locus YLR384C, strain iki3, active compounds read low",0.658 (active)
same,normalized growth,"locus YLR418C, strain cdc73, active compounds read low",0.645 (active)
same,normalized growth,"locus YML016C, strain PPZ1, active compounds read low",0.842 (active)
same,normalized growth,"locus YML032C, strain rad52, active compounds read low",0.801 (active)
same,normalized growth,"locus YML120C, strain ndi1, active compounds read low",0.666 (active)
same,normalized growth,"locus YML124C, strain tub3, active compounds read low",0.901 (active)
same,normalized growth,"locus YMR058W, strain fet3, active compounds read low",0.559 (active)
same,normalized growth,"locus YMR078C, strain ctf18, active compounds read low",0.965
same,normalized growth,"locus YMR125W, strain sto1, active compounds read low",0.947
same,normalized growth,"locus YMR129W, active compounds read low",0.798 (active)
same,normalized growth,"locus YMR205C, strain PFK2, active compounds read low",0.732 (active)
same,normalized growth,"locus YMR223W, strain ubp8, active compounds read low",0.735 (active)
same,normalized growth,"locus YMR231W, strain pep5, active compounds read low",0.522 (active)
same,normalized growth,"locus YMR307W, strain GAS1, active compounds read low",0.734
same,normalized growth,"locus YNL067W, strain RPL9B, active compounds read low",0.779 (active)
same,normalized growth,"locus YNL071W, strain lat1, active compounds read low",0.538 (active)
same,normalized growth,"locus YNL183C, strain NPR1, active compounds read low",0.623 (active)
same,normalized growth,"locus YNL209W, strain ssb2, active compounds read low",0.628 (active)
same,normalized growth,"locus YNL233W, strain BNI4, active compounds read low",0.767 (active)
same,normalized growth,"locus YNL248C, strain rpa49, active compounds read low",0.493 (active)
same,normalized growth,"locus YNL250W, strain rad50, active compounds read low",0.884 (active)
same,normalized growth,"locus YNL271C, strain bni1, active compounds read low",0.887 (active)
same,normalized growth,"locus YNL298W, strain CLA4, active compounds read low",0.906 (active)
same,normalized growth,"locus YNL307C, strain MCK1, active compounds read low",0.575 (active)
same,normalized growth,"locus YNL322C, strain KRE1 (second series), active compounds read low",0.711 (active)
same,normalized growth,"locus YNR049C, strain mso1, active compounds read low",0.908 (active)
same,normalized growth,"locus YNR052C, strain pop2, active compounds read low",0.821 (active)
same,normalized growth,"locus YOL012C, strain htz1",0.428
same,normalized growth,"locus YOL147C, strain pex11, active compounds read low",0.827 (active)
same,normalized growth,"locus YOR001W, strain rrp6, active compounds read low",0.643 (active)
same,normalized growth,"locus YOR061W, strain CKA2, active compounds read low",0.936
same,normalized growth,"locus YOR069W, strain VPS5, active compounds read low",0.891 (active)
same,normalized growth,"locus YOR070C, strain gyp1, active compounds read low",0.645 (active)
same,normalized growth,"locus YOR080W, strain dia2, active compounds read low",0.966
same,normalized growth,"locus YOR083W, strain WHI5, active compounds read low",0.554 (active)
same,normalized growth,"locus YOR106W, strain vam3, active compounds read low",0.359 (active)
same,normalized growth,"locus YOR136W, strain idh2, active compounds read low",0.865 (active)
same,normalized growth,"locus YOR144C, strain elg1, active compounds read low",0.932 (active)
same,normalized growth,"locus YOR184W, strain ser1, active compounds read low",0.679 (active)
same,normalized growth,"locus YOR231W, strain MKK1, active compounds read low",0.684 (active)
same,normalized growth,"locus YOR265W, strain rbl2, active compounds read low",0.756 (active)
same,normalized growth,"locus YOR270C, strain vph1, active compounds read low",0.352 (active)
same,normalized growth,"locus YOR290C, strain snf2, active compounds read low",0.685 (active)
same,normalized growth,"locus YOR316C, strain cot1, active compounds read low",0.921 (active)
same,normalized growth,"locus YPL051W, strain arl3, active compounds read low",0.583 (active)
same,normalized growth,"locus YPL078C, strain atp4, active compounds read low",0.562 (active)
same,normalized growth,"locus YPL106C, strain sse1, active compounds read low",0.808 (active)
same,normalized growth,"locus YPL240C, strain hsp82, active compounds read low",0.752 (active)
same,normalized growth,"locus YPL256C, strain CLN2, active compounds read low",0.822 (active)
same,normalized growth,"locus YPR119W, strain clb2, active compounds read low",1
same,normalized growth,"locus YPR141C, strain kar3, active compounds read low",0.981
same,normalized growth,"locus YPR163C, strain tif3, active compounds read low",0.854 (active)
same,normalized growth,"locus YPR167C, strain met16, active compounds read low",0.904 (active)
same,normalized growth,"strain wtn01, active compounds read low",0.652 (active)
